Screening data from PubChem.
aSyn 5UTR act: Activators via SNCA 5'UTR binding, MLPCN | alpha-synuclein 5'UTR reporter, activators screen | activity score, % (tested at 7.5 µM), hits read low | 300,000 compounds, 7.1% hits | AID 1814, 2009; in the data active = activity score below about -60%
Active calls of the source: *. The list is a sample of the results.

SMILES | aSyn 5UTR act
O=C(Cc1ccccc1)Nc1ccc(SC(F)F)cc1 | -130.1*
O=C(NCc1cccs1)c1nc(-c2cccs2)no1 | -100.4*
CSc1ccccc1-c1nnc(-c2ccc(Cl)c(Cl)c2)o1 | -98.1*
Clc1ccc(-c2cc(CN3CCOCC3)no2)cc1 | -148.0*
Cc1cc(C)n2nc(C(=O)NNC(=O)c3ccc(Cl)cc3)nc2n1 | -75.7*
Cc1ccnc(Nc2nc(-c3c(C)nc4sccn34)cs2)c1 | -103.1*
COc1ccc(Nc2nccc3c2ncn3C)cc1 | 21.3
Cc1cccc(C(=O)c2c(N)sc3c2CCC(C)C3)c1 (stereo not drawn) | -85.3*
Cc1cc(C)nc(SCC(=O)N2CCc3ccccc32)n1 | -77.6*
COc1ccc(C(=O)c2cc([N+](=O)[O-])ccc2N2CCOCC2)cc1 | 58.3
O=C(O)/C=C/C(=O)c1ccc2c(c1)CCc1ccccc1-2 | -110.8*
COc1cc(NC(=O)CN2CCC(C)CC2)c(C)cc1[N+](=O)[O-] | -81.7*
COc1cccc2[nH]c(=O)c(-c3ccccc3)cc12 | -136.4*
Cc1nnc(NC(=O)c2csc3c2CCC(C)C3)s1 (stereo not drawn) | -99.8*
CCOC(=O)/C=C/c1cnn(-c2ccccc2)c1 | -113.4*
Cc1cccn2c(=O)c(C=Nc3ccccc3)c(NCc3ccco3)nc12 | -117.9*
Cc1ccccc1Nc1nc(N)nc(COC(=O)c2ccccc2)n1 | -198.3*
COc1ccc(NC(=O)CSc2ccccc2)c([N+](=O)[O-])c1 | -106.1*
Clc1ccc(-c2nnc(-c3cccnc3)o2)cc1 | -138.5*
Cc1cc(C(=O)CSc2nnc3ccccn23)c(C)n1-c1ccccc1 | 101.8
CCCCOc1ccc(C2CCC(C(C)=O)C(C)C2)cc1 (stereo not drawn) | -169.3*
Nc1ccc2oc(=O)c3ccccc3c2c1 | -174.1*
O=C(Nc1ccccc1)Nc1cccc2nsnc12 | -272.2*
COc1ccc(C(O)(CC(C)C)C(CN2CCOCC2)c2ccccc2)cc1 (stereo not drawn) | 66.0
CCn1c(O)c(N=Nc2ccc3ccccc3n2)c2ccccc21 | -143.1*
SMILES | aSyn 5UTR act
O=C(Nc1ccccc1Cl)c1ccn[nH]1 | -89.6*
Cc1ccc(OCCn2c(=O)n(C)c3ccccc32)cc1 | -123.1*
COCCNC(=O)c1ccc2c3n(nc2c1)-c1ccccc1CO3 | -108.0*
OCCNc1c2ccccc2nc2c(F)c(F)c(F)c(F)c12 | -83.6*
Cc1cccc2sc(N(CCCN(C)C)C(=O)c3ccc4ncsc4c3)nc12 | -91.9*
Cc1ccc(Nc2n[nH]c(C)c2[N+](=O)[O-])cc1 | -221.4*
CC(C)(C)c1ccc(-c2nnc(N)o2)cc1 | -154.1*
CN(C)c1ccc(N=Nc2ccc(S(N)(=O)=O)cc2)cc1 | -95.9*
Cc1ccc(NC(=O)c2ccc(CSc3nnc(C)s3)cc2)c(C)c1 | -68.2*
CCC(C)(C)c1nnc(NC(=O)c2ccc([N+](=O)[O-])cc2)s1 | -149.3*
CCOC(=O)c1oc2ccccc2c1N | -90.0*
S=C(NCC1CCCO1)Nc1ccc(Cl)cc1 (stereo not drawn) | -72.2*
COc1cc(C2Nc3ccc4ncccc4c3C3=C2C(=O)CCC3)ccc1O (stereo not drawn) | -102.3*
CCCN1C/C(=C/c2ccc3c(c2)OCO3)C(=O)/C(=C/c2ccc3c(c2)OCO3)C1 | -105.4*
Cn1c(O)c(N=NC(=O)c2ccco2)c2ccccc21 | -80.0*
O=C(Nc1nc2ccsc2c(=O)s1)c1ccco1 | -129.9*
CCCCn1c(/C=N/Nc2nc3ccccc3[nH]2)nc2ccccc21 | -432.6*
Cc1occc1C(=O)N/N=C/c1c[nH]c2ccccc12 | -135.3*
O=C(Nc1ccc2c(c1)OCCO2)c1ccccc1 | -98.0*
CCn1c(-c2ccc(N(C)C)cc2)nc2ccccc21 | -97.5*
CCSc1nnc(NC(=O)c2cc(C)oc2C)s1 | -161.4*
COc1ccc(-n2nc([N+](=O)[O-])c(=NCc3cccnc3)n2O)cc1 | -121.0*
COc1ccc(-c2nnc(-c3ccc(Br)o3)o2)cc1OC | -89.9*
CCC(N=c1cc(-c2ccc(OC)cc2)oc2ccc(C)cc12)C(=O)O (stereo not drawn) | -119.9*
O=C(Nc1cccc2ccccc12)c1ccccc1 | -141.6*
SMILES | aSyn 5UTR act
COCCCN(C(C)=O)c1nc(-c2ccc(OC)cc2)cs1 | -104.9*
COc1ccc(C(=O)n2c(-c3ccco3)nc3ccccc32)cc1 | -100.5*
CCCN1C(=O)S/C(=C\c2ccc(N3CCOCC3)o2)C1=O | -94.0*
CCOC(=O)c1csc(-c2ccc([N+](=O)[O-])cc2)n1 | -66.9*
Nc1c(C(=O)N2CCCCC2)sc2nc3c(cc12)CCCC3 | -151.0*
O=C(Nc1ccccc1F)c1ccc(OCc2ccccc2)cc1 | -140.5*
O=C(NC(=S)NCCc1ccccc1)c1ccco1 | -79.6*
O=C(CSc1nccn1-c1ccc(F)cc1)Nc1ccc2c(c1)OCO2 | -65.3*
Nc1nc2c(ccc3ccccc32)s1 | -71.6*
COc1cc(SC)ccc1C(=O)Nc1ccc2c(c1)OCO2 | -68.5*
O=C1CC(c2ccco2)CC(O)=C1C=Nc1cc(Cl)ccc1O (stereo not drawn) | -143.5*
CCOc1ccc(-c2csc(Cn3c(CN4CCN(C)CC4)nc4ccccc4c3=O)n2)cc1 | -65.6*
O=C(Cc1ccccc1)N/N=C/c1cc(Br)c(Br)o1 | -67.6*
CS(=O)(=O)N1CCN(c2ccc(NC(=O)c3cc4ccccc4o3)cc2)CC1 | -115.8*
COc1ccccc1C(NC(C)=O)c1cc(Cl)c2cccnc2c1O (stereo not drawn) | 67.5
Cc1cccc2c1cnn2C(=O)Nc1ccccc1Cl | -142.6*
c1ccc2oc(CCc3nc4ccccc4o3)nc2c1 | -99.0*
